Rows were chosen to be rich in hits. Some 3.6% of all compounds tested hit in one or more screens of this group.
DUSP3 inh – blocks human VHR1 dual specificity phosphatase; recombinant VHR phosphatase, pNPP absorbance; inhibition, % at 13.3 µM; 290,000 compounds, 0.52% hits; in the data active means inhibition above about 50%
Target sequence (P51452 whole entry, looked up): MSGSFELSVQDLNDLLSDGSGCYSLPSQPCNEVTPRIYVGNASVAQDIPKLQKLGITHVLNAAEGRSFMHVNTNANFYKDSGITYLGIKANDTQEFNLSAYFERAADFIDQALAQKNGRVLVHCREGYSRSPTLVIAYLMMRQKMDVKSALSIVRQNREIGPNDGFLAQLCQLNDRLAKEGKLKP
Mtb hypoxia inh – Mtb hypoxia fluorescent reporter inhibition. M. tuberculosis hypoxia-regulated fluorescent reporter, fluorescence. fluorescence inhibition, % (concentration not given with the values). 300,000 compounds, 0.1% hits. AID 1159583; in the data active means fluorescence inhibition mostly above about 23%, no sharp cut-off; inactive means mostly below about 17%
GDH-TPI counter-1 – GDH-TPI coupled enzyme inhibition counter-screen | GDH-TPI coupled enzyme counterscreen, NADH absorbance | inhibition, % at 4.8 µM | 360,000 compounds, 1.2% hits; in the data active means inhibition above about 30%
Mtb FBA inh – inhibits M. tuberculosis FBA enzyme; P9WQA3; inhibition, % at 1 µM; AID 588726; purified M. tuberculosis FBA, fluorescence read-out; 360,000 compounds, 2.3% hits
Mtb bLac sens – beta-lactam sensitization of Mtb H37Rv; M. tuberculosis H37Rv growth with meropenem, percent inhibition; inhibition, % at 25 µM; 330,000 compounds, 0.27% hits; AID 434955; call rule not given here;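 further: growth measured after seven days incubation then overnight dye step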
Mtb FBA confirm – confirmation of M. tuberculosis fructose-bisphosphate aldolase inhibitors; shares compounds with Mtb FBA inh; purified M. tuberculosis FBA, fluorescence read-out; inhibition, % at 1 µM; 5,600 compounds, 78% hits; AID 651616
GDH-TPI counter-2 – counter-screen for M. tuberculosis FBA inhibitors: GDH-TPI coupled enzyme inhibition; shares compounds with Mtb FBA inh; GDH-TPI coupled enzyme counterscreen, fluorescence; inhibition, % at 1 µM; 5,600 compounds, 81% hits; AID 652141; in the data active means inhibition above about 10%
A number is an active result. Unless noted, no stated cut-off is given here; in the data, active means inhibition above about 27%; inactive means the rest.

`COc1ccccc1C=Nn1c(C)nnc1-n1nc(C)cc1C` gave Mtb hypoxia inh inactive.
CC(=NNS(=O)(=O)c1cccc([N+](=O)[O-])c1)c1ccc2c(c1)OCO2 was read as Mtb hypoxia inh inactive.
`O=[N+]([O-])c1cc(C=Nn2cnnc2)ccc1N1CCCC1` gave Mtb hypoxia inh inactive.
Screening CC1CCN(CCCNC(=O)CN2C(=O)CSc3ccc(S(=O)(=O)N4CCC(C)CC4)cc32)CC1 returned DUSP3 inh inactive, Mtb hypoxia inh inactive, GDH-TPI counter-1 inactive, Mtb FBA inh inactive and Mtb bLac sens inactive.
`CC(C)n1c(=O)c2ccccc2n1Cc1cn(C2CCCC2)nn1` gave Mtb FBA inh 101, Mtb FBA confirm 90 and GDH-TPI counter-2 60.
For CCOC(=O)CC(=O)CSc1nc(C)cc(C)c1C#N the results were DUSP3 inh inactive, Mtb hypoxia inh inactive, GDH-TPI counter-1 inactive, Mtb FBA inh inactive and Mtb bLac sens inactive.
Screening COc1ccc2[nH]c(C(=O)NCCCN3CCCC3=O)c(C)c2c1 returned DUSP3 inh inactive, Mtb hypoxia inh inactive, GDH-TPI counter-1 inactive, Mtb FBA inh 58, Mtb bLac sens inactive, Mtb FBA confirm inactive and GDH-TPI counter-2 inactive.
Screening CCCN(CC(=O)Nc1ccccc1C)C(=O)c1ccc(C(=O)c2ccccc2)cc1 returned Mtb hypoxia inh inactive, GDH-TPI counter-1 inactive, Mtb FBA inh inactive and Mtb bLac sens inactive.
For COc1ccc(-c2nc3ccc(C)cn3c2Cc2cccc(F)c2)cc1OC the results were Mtb FBA inh 59.5, Mtb FBA confirm 66.4 and GDH-TPI counter-2 65.4.

High-throughput results from PubChem.
